# “And” between values parts separate entries of the source, which are not always exact repeats. Identical values can stand only once. Inconclusive results are not listed. Where a call stands in place of a potency, no number is given. The source made the active and inactive calls. Calls follow the shape of the dose curve; as a rule, active = well fitted activation curve with a large enough effect in the signal ratio in the repeat runs (not every such curve was filed as active); inconclusive = weak or mixed curves; inactive = flat fitted curve, though single readings scatter; the % refers to the signal ratio.
# Test: qHTS assay to identify small molecule agonists of H2AX (AID 1224845)
# Settings: CHO-K1 phospho-H2AX Ser139 HTRF, 3 h; series mostly up to 154 µM
# Excerpt: National Center for Advancing Translational Sciences [NCATS]
# NIH Chemical Genomics Center [NCGC]
# U.S. Environmental Protection Agency [EPA]
# National Institutes of Environmental Health Sciences [NIEHS]
# National Toxicology Program [NTP]
# U.S. Food and Drug Administration [FDA]
# HTRF phospho-H2AX (Ser139) assay (Cisbio Bioassays, US) enables the quantitative detection of the histone variant H2AX when phosphorylated on serine 139. When double-stranded DNA breaks, either by ionizing radiation or endogenous physiological processes, H2AX becomes phosphorylated at Ser139. This phospho-Ser139 serves as a sensitive biomarker for the detection of such breaks, localizing the site of DNA repair. So, HTRF phospho-H2AX Ser139 is a pertinent assay to study genome stability, the cell cycle, DNA repair, and it serves as a biomarker for cancer, and to understand aging. Wild type CHO-K1 cells were used to identify the inducers of Phospho-H2AX Ser 139 from the Tox21 10K compound collections.
# Tox21 Assay Protocol Summary:
# The CHO-K1 cells suspended in culture medium containing 10% FBS were dispensed at 1000 cells/ 3 ul/well in 1536-well white wall/solid bottom plates (Greiner Bio-One North America, NC) using a Multidrop Combi (Thermo Fisher Scientific Inc., Waltham, MA). After the assay plates were incubated at 37C overnight, 23 nl of compounds at 15 concentrations (from 5-48 columns) or positive control (from 1 to 4 columns) were transferred to the assay plates using a Pintool station (Wako, San Diego, CA) into each well resulting in a final DMSO concentration of 0.76%. After 3hr incubation at 37C, 1 uL/well Supplemented Lysis buffer (diluted 100 fold blocking reagent in lysis buffer) (HTRF Phospho-H2A.X (S139) Assay kit from Cisbio US Inc., Bedford, MA) was added using a Flying Reagent Dispenser (FRD) (Aurora Discovery, CA). After 10sec spin at 1000 rpm in a plate centrifuge, the assay plates were incubated at room temperature for 30 min. Then followed by the addition of 1 uL/well detection buffer (containing a mixture of two antibodies, one labeled with cryptate, Anti pH2AX (S139)-K and another labeled with d2, Anti H2AX-d2) using FRD. After incubation at room temperature for 24 hr, the time resolved fluorescence at excitation 320 nm and emissions at 665 nm and 620 nm was measured using an Envision plate reader (PerkinElmer, Waltham, MA).
# Potency is read from the fitted curve at half-maximal effect.
row,Compound,Potency
1,CCCCN(CCCC)C(=S)S,inactive
2,CCNc1nc(NC(C)C(C)C)nc(SC)n1 (stereo not given),inactive
3,CN1C(=O)[C@@H](NC(=O)c2cc3ccccc3[nH]2)N=C(c2ccccc2)c2ccccc21,inactive
4,Cc1ccc(C)c2ccccc12,inactive
5,CO/N=C(\C(=O)OC)c1ccccc1CO/N=C(\C)c1cccc(C(F)(F)F)c1,inactive
6,C=CCBr,inactive
7,CC(Cc1ccc(O)cc1)NCC(O)c1cc(O)cc(O)c1 (stereo not given),inactive
8,CCn1cc[n+](C)c1 (tested in a mixture with another compound),inactive
9,Oc1cccc(Cl)c1Cl,inactive
10,O=C(NC(=O)c1c(F)cccc1F)Nc1ccc(Oc2ccc(C(F)(F)F)cc2Cl)cc1F,inactive
11,ClC1=C(Cl)[C@]2(Cl)[C@@H]3[C@H]4C[C@H]([C@@H]5O[C@H]45)[C@@H]3[C@@]1(Cl)C2(Cl)Cl,inactive
12,CCC1COC(Cn2cncn2)(c2ccc(Cl)cc2Cl)O1 (stereo not given),inactive
13,CCN(CC)C(=O)N[C@@H]1C=C2c3cccc4[nH]cc(c34)C[C@@H]2N(C)C1,inactive
14,CCC(C)Nc1c([N+](=O)[O-])cc(C(C)(C)C)cc1[N+](=O)[O-] (stereo not given),inactive
15,[Cl][Hg][c]1ccccc1,inactive
16,C[C@]12Cc3cn[nH]c3C[C@@H]1CC[C@@H]1[C@@H]2CC[C@@]2(C)[C@H]1CC[C@]2(C)O,inactive
17,ClCBr,inactive
18,O=[N+]([O-])c1ccc(CCl)cc1,inactive
19,CCOP(=O)(OCC)Oc1nc(Cl)c(Cl)cc1Cl,inactive
20,COc1ccc2[nH]cc(CCN(C(C)C)C(C)C)c2c1,inactive

row,Compound,Potency
1,CC#C[C@]1(O)CC[C@H]2[C@@H]3C[C@H](C)C4=CC(=O)CC[C@]4(C)[C@H]3CC[C@@]21C,7.8 µM (active)
2,Clc1ccc(C(c2ccc(Cl)cc2)C(Cl)Cl)cc1,89.8 µM (active)
3,[O-][Cl+3]([O-])([O-])O,inactive
4,Nc1cc(Cl)ccc1Cl,inactive
5,C[C@]12C/C(=C/O)C(=O)C[C@@H]1CC[C@@H]1[C@@H]2CC[C@@]2(C)[C@H]1CC[C@]2(C)O,90.6 µM (active)
6,C=CC(=C)C,inactive
7,CC(C)N(C(=O)SC/C(Cl)=C/Cl)C(C)C,inactive
8,c1ccc2c(c1)cc1ccc3cccc4ccc2c1c34,inactive
9,CNC(C)(C)Cc1ccccc1,inactive
10,ClC1(Cl)C2(Cl)C3(Cl)C4(Cl)C(Cl)(Cl)C5(Cl)C3(Cl)C1(Cl)C5(Cl)C24Cl (stereo not given),inactive
11,CC(C)C(Nc1ccc(C(F)(F)F)cc1Cl)C(=O)OC(C#N)c1cccc(Oc2ccccc2)c1 (stereo not given),inactive
12,CC(C)(C)c1ccc(OP(=O)(Oc2ccccc2)Oc2ccccc2)cc1,inactive
13,NC1CCC(CC2CCC(N)CC2)CC1 (stereo not given),inactive
14,O=C(NC(=O)c1ccccc1Cl)Nc1ccc(OC(F)(F)F)cc1,inactive
15,CC(Cc1ccc(OCC(=O)O)cc1)NCC(O)c1csc(C(F)(F)F)n1 (stereo not given),inactive
16,COC(=O)/C=C(\C)OP(=O)(OC)OC,inactive
17,O=c1[nH]c2cc(Cl)ccc2n1C1CCNCC1,inactive
18,O=S1OCC2C(CO1)C1(Cl)C(Cl)=C(Cl)C2(Cl)C1(Cl)Cl (stereo not given),89.9 µM (active) and 101 µM (active)
19,Cc1c([N+](=O)[O-])cc2c(c1[N+](=O)[O-])C(C)(C)CC2(C)C,inactive
20,COC(=O)C(C)N(C(=O)c1ccco1)c1c(C)cccc1C (stereo not given),inactive

# Reference: PubChem BioAssay (Tox21)
